# PrP UTR inh: inhibition of PrP 5' UTR reporter expression; cell-based PrP 5' UTR mRNA reporter, plate reader; inhibition, % (concentration not given with the values); 0.35% of 340,000 active; in the data active = inhibition above about 52%; also: 0 = median of the neutral control wells
# RecA splice inh: Mtb RecA intein splicing inhibitors, primary screen, biochemical, fluorescence, HTS. cell-free RecA intein splicing. inhibition, % (no concentration beside the values). 0.75% of 290,000 active; in the data active = inhibition above about 30%;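 also: 0% = vehicle wells and 100% = reference inhibitor control wells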
# Rv3671c protease: Rv3671c serine protease inhibitors, primary screen, biochemical, fluorescence polarization, M. tuberculosis H37Rv | P9WHR9 | inhibition, % at 5.96 µM | 0.048% of 320,000 active | AID 2606, 2010; in the data active = inhibition above about 38%;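 also: extracellular domain of Rv3671c used as enzyme; 0% = enzyme with DMSO and 100% = no enzyme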
# Target sequence (P9WHR9 whole entry, looked up, the tested form may be a part): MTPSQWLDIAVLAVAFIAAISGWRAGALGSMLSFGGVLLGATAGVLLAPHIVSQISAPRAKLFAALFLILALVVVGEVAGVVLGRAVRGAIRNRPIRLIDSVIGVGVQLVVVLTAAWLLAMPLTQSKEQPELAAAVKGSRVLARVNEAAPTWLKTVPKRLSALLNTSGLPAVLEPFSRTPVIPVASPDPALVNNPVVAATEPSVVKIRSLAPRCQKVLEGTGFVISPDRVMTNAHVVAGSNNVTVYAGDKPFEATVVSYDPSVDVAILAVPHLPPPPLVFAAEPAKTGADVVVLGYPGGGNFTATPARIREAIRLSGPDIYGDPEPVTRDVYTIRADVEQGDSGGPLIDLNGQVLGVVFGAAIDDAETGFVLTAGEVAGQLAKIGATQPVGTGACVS
# FadD28 binding: inhibitors of FadD28 bisubstrate probe binding, primary screen, biochemical, fluorescence polarization, single point. Mycobacterium tuberculosis FadD28 fatty-acid-AMP ligase. AID 588549, 2011. inhibition, % at 12.5 µM. 0.22% of 360,000 active; in the data active = inhibition above about 8.5%, passing the limit was not always enough
# UGM FP inh: M. tuberculosis UGM enzyme inhibitors, primary screen, biochemical, fluorescence polarization, single point | UDP-galactopyranose mutase (Mycobacterium tuberculosis (strain ATCC 25618 / H37Rv)), … | purified UGM, fluorescence polarization probe displacement | inhibition, % at 10 µM | 0.06% of 320,000 active | AID 504406, 2011; in the data active = inhibition above about 10%, passing the limit was not always enough
# BJeLR lethal: MLPCN primary cell-based screen for lethality selective to Ras in HRASV12 cells; AID 1554, 2009; BJeLR (HRASV12) viability, CellTiter-Glo ATP luminescence, 48 h; 0.17% of 300,000 active; inhibition, % (no concentration beside the values); in the data active = inhibition above about 50%
# Starred values were filed as active, the others as inactive; x = not tested or not shown. Only some compounds are listed: those with a hit (about 1.3% of all), similar ones and a draw of the others.
SMILES,PrP UTR inh,RecA splice inh,Rv3671c protease,FadD28 binding,UGM FP inh,BJeLR lethal
O=C(CCl)Nc1ccc(N2CCCCCC2)cc1,-4.7,48.4*,5.9,-0.7,-1.6,-2.3
CC(C)CCN1C(=O)c2cccc3c(N)ccc(c23)C1=O,-25.0,-404.7,6.0,-0.4,18.1*,2.0
O=C1C(=O)c2ccc(-c3ccccc3)cc2-c2ccccc21,-36.3,8.0,-9.4,-1.8,-1.1,109.7*
C[C@@H]1CCCCO[C@@H](CN(C)CC2CC2)[C@@H](C)CN([C@H](C)CO)C(=O)c2cc(N(C)C)ccc2O1,x,x,x,-1.7,x,x
CCn1c(O)c(N=Nc2ccc(Cl)c(C(=O)O)c2)c2ccccc21,-2.7,9.1,5.0,0.7,0.7,-10.7
CCCC1NC(=O)c2cccnc2-n2c1nc1ccc(Br)cc1c2=O (configuration not stated),x,x,x,-2.9,x,x
CCC(CC)NC(=O)Nc1cccc(C)c1C,-11.3,1.3,-6.2,-0.4,-1.6,-1.7
Nc1cc(C(F)(F)F)ccc1C(=O)O,15.9,-7.5,11.9,3.1,-1.9,-7.4
O=c1/c(=C\c2cc([N+](=O)[O-])cc([N+](=O)[O-])c2O)sc2nc3ccccc3n12,-15.1,x,0.3,22.9*,2.7,x
Cn1c(=O)oc2cc(S(=O)(=O)N3CCC(C(=O)N4CCN(c5ccccc5)CC4)CC3)ccc21,-26.2,x,2.9,-0.9,1.8,x
Cc1ccc(NC(=S)NNC(=O)c2ccc(N3CCOCC3)c([N+](=O)[O-])c2)cc1Cl,-27.1,5.8,-0.6,10.8*,-1.2,5.8
O=C(CNC1CCCCC1)Nc1cccc([N+](=O)[O-])c1,-23.8,-0.3,1.0,-2.8,1.3,1.1
Cc1cnc2ccc(F)cc2c1,x,x,x,-0.4,x,x
O=C(CS(=O)(=O)Cc1ccccc1)Nc1ccc(S(=O)(=O)N2CCCCCC2)cc1,-16.4,1.1,-27.8,23.6*,-1.3,3.7
COc1ccc(NC(=S)NNc2ccc(S(=O)(=O)Nc3ccccc3C(=O)O)cc2[N+](=O)[O-])cc1,3.3,2.3,21.8,22.5*,1.1,5.7
Cc1ccc(-c2cc(=O)[nH]c3ccccc23)cc1,-30.2,0.9,1.1,-4.8,-0.2,-6.6
C/C(=N\Nc1ccc(Cl)c(C(=O)O)c1)c1cccs1,-45.1,7.5,-3.5,-1.0,-0.7,9.8
CCN(C(=O)COC(=O)c1cc(=O)[nH]c2ccccc12)c1c(N)n(Cc2ccccc2)c(=O)[nH]c1=O,5.9,x,x,-0.7,x,x
C=COC(=O)CSc1snc(SCC(=O)OC)c1C#N,-14.6,33.2*,-3.5,-9.3,1.3,-5.7
CCOc1ccc(C=NNc2ccc(S(=O)(=O)Nc3ccccc3C(=O)O)cc2[N+](=O)[O-])cc1,-14.4,x,10.2,5.2,0.5,x
COc1ccc(Nc2oc(COc3ccccc3F)nc2C#N)cc1,7.4,40.5*,-1.8,-4.8,0.9,-7.4
COc1cc(/C=C2\SC(=O)N(Cc3ccc(Cl)cc3)C2=O)cc([N+](=O)[O-])c1O,-25.5,x,x,24.2*,x,x
CC(C)CC(=O)O/N=C1\C(=O)N(Cc2ccc(Cl)cc2)c2ccc([N+](=O)[O-])cc21,x,11.2,77.5*,x,-0.4,-4.4
COC(=O)CCC(=O)OC1(C)C(=O)C2=CN(CCCCO)C(c3ccc(OC)cc3)=CC2=C(Br)C1=O (configuration not stated),x,48.4*,-21.6,x,3.1,-1.8
C[C@H](CO)N1C[C@H](C)[C@H](CN(C)Cc2ccncc2)Oc2cc(-c3ccccc3F)ccc2S1(=O)=O,x,x,x,-2.6,x,x
CC(C)(C)c1cc(NC(=O)C2(C)CCN2C(=O)c2ccccc2CCc2ccccc2)no1 (configuration not stated),x,x,x,-3.5,x,x
O=C(/C=C/[C@H]1O[C@@H](n2ccc(=O)[nH]c2=O)[C@H](O)[C@@H]1O)NCc1ccco1,x,x,x,-0.5,x,x
Cc1ccc(C(=O)Oc2cccc(NC(=O)c3ccccc3)c2)cc1C,-15.8,15.0,-101.7,-4.3,0.5,9.7
O=c1oc(-c2ccc(O)c(O)c2)cc2cc(O)cc(O)c12,-49.6,x,-11.2,12.5*,x,x
CC(=O)c1ccc2c(c1)C1C(Cl)C(Sc3ccccc3[N+](=O)[O-])CC1C(C(=O)O)N2 (configuration not stated),-12.3,x,2.3,20.4*,-1.8,x
